Only some compounds are listed: those with a hit (about 4% of all), similar ones and a draw of the others.
TROY NFkB inh = blocks TROY-dependent signaling in reporter cells. AID 1347056. inhibition, % at 10 µM. 360,000 compounds, 0.98% hits. Q293 LMP1-TROYcd NF-kB luciferase reporter, 4 h;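 active = compounds whose plate-normalised and pattern-corrected inhibition of the luciferase reporter signal at the single screening dose is 50% or more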
TWEAK-Fn14 inh = blocks TWEAK-Fn14 interaction in a reporter cell assay | TWEAK-stimulated Fn14 reporter cells, luciferase luminescence, 8 h | AID 1159606 | inhibition, % at 10 µM | 360,000 compounds, 2% hits; in the data active = inhibition above about 50%
Peg3 prom inh = inhibitors of Peg3 promoter; HeLa PEG-Prom luciferase reporter, luminescence, overnight; 360,000 compounds, 1.7% hits; AID 588405; inhibition, % at 20 µM;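 active = inhibition of at least 50% at 20 µM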
CF NFkB inh = inhibitors of cystic fibrosis induced NF-kB. KKLEB NF-kB-GFP reporter, PAF-induced, GFP fluorescence overnight. inhibition, % at 5 µM. 360,000 compounds, 0.86% hits. AID 588850;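 active = at least 50% inhibition at 5 µM, scaled per plate between neutral and stimulator controls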;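 also: PAF is a Pseudomonas aeruginosa culture filtrate used as stimulus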
HIF-2a inh = blocks HIF-2a reporter activity. 360,000 compounds, 0.72% hits. 786-0 RCC cells HIF-2a reporter, luciferase luminescence, overnight. inhibition, % at 18.8 µM;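 active = inhibition of the luminescence signal of 40% or more relative to plate controls, in a single-dose primary screen at 18.75 µM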
KKLEB cytotox = reduces viability of KKLEB cystic fibrosis airway cells. KKLEB CF airway cells viability, ATPlite luminescence, overnight; active compounds read low; cells stimulated with P. aeruginosa culture filtrate. activity change (cytotoxicity), % at 5 µM. 360,000 compounds, 0.36% hits;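 active = corrected activity change at or below -50% at 5 µM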
Each line names hits and unclear results; the compound was inactive in the other large screens.

COc1cc(CNn2cnnc2)ccc1OCC(=O)NC1CCCCC1	none
CCOC(=O)C(=NC(C)CC)NNc1cccc(C(F)(F)F)c1 (configuration not stated)	TWEAK-Fn14 inh 58.4
NC(=S)N/N=C/c1coc2c(ccc3ccccc32)c1=O	TWEAK-Fn14 inh 51
Cc1ccc2c(c1)/C(=C/c1ccccc1)C(=O)N2	none
COc1ncnc2c1ncn2CCCNCCCN1CCCC1=O	none
CC(C)C(=O)NC(c1cccs1)c1cc([N+](=O)[O-])c2cccnc2c1O (configuration not stated)	Peg3 prom inh 56
CC(C)(C)C(=O)N1CCC2CC1c1cc(Cl)ccc12 (configuration not stated)	none
Cc1ccc(-n2nc3c(N4CCC(C(=O)NCCc5ccco5)CC4)nnc(C)c3c2C)cc1	none
O=C(c1cccc(OC2CCN(Cc3ccc(F)cc3)CC2)c1)N1CCCC1	none
Cc1ccsc1/C=N/Nc1ccc(C(=O)O)cc1	TWEAK-Fn14 inh 99, HIF-2a inh 57
COc1cc(-c2coc3c(C(=O)NCc4ccc(OC)c(OC)c4)cccc23)ccc1O	TROY NFkB inh 66.5, TWEAK-Fn14 inh 95.3, Peg3 prom inh 51.2
COC(=O)C[C@H]1C=C[C@H](NC(=O)c2ccccn2)[C@@H](CO)O1	none (no result: TROY NFkB inh, TWEAK-Fn14 inh, Peg3 prom inh, CF NFkB inh, KKLEB cytotox)
COC(=O)c1ccc(CSc2nnc(NC(=O)C3CC(=O)N(c4ccc5c(c4)OCCO5)C3)s2)cc1 (configuration not stated)	TWEAK-Fn14 inh 54.5
COc1ccc(CC2=CC(=O)c3ccccc3C2=O)cc1	CF NFkB inh 52
Cc1cccc(C)c1N/C=C/c1onc(C)c1[N+](=O)[O-]	none
CC(C)c1nc(SCc2c(F)cccc2Cl)c2c(=O)n(C)c(=O)n(C)c2n1	Peg3 prom inh 63
CCC(C)(C)C1CCc2[nH]nc(C(=O)NCc3ccccn3)c2C1 (configuration not stated)	none
COc1ccccc1NC(=O)CSc1nc2n[nH]c(C)c2c(=N)n1-c1ccccc1Cl	TWEAK-Fn14 inh 62
Cc1ccc(/C(N)=N/OC(=O)c2ccc(C)cc2Cl)cc1	TROY NFkB inh 75, TWEAK-Fn14 inh 85, KKLEB cytotox -64
Cc1c(NC(=O)NC(=O)c2ccc(F)cc2)c(=O)n(-c2ccccc2)n1C	none
Cc1ccccc1C(=O)N1CCN(c2ccc([N+](=O)[O-])c(NCc3cccnc3)c2)CC1	none
CC(C)(C)c1ccc(C(=O)n2cnc3ccccc32)cc1	TROY NFkB inh 64, TWEAK-Fn14 inh 78
COc1ccc2c(c1)[nH]c1c(N3CCSCC3)ncnc12	TROY NFkB inh 63
CC1(c2ccccc2)NC(=O)N(CC(=O)NCCC2=CCCCC2)C1=O (configuration not stated)	TROY NFkB inh 57
CCN(CC)c1ccc2cc(-c3nnc(-c4ccccc4)o3)c(=O)oc2c1	TWEAK-Fn14 inh 67
CC[C@]12C(=O)N(C)C[C@H]([C@@H]3C(=O)N(C)C(=O)[C@@H]31)N2C(=O)c1ccc(Cl)cc1	none
CN1CCN(S(=O)(=O)c2ccc(NC(=O)Cc3ccc([N+](=O)[O-])cc3)cc2)CC1	none
Cc1nn(-c2ccccc2)c(N2CCCC2)c1/C=N/NC(=O)c1cc2ccccc2cc1O	none
COc1ccc(C(CNC(=O)C(C)Sc2ccccc2)N2CCOCC2)cc1 (configuration not stated)	none
CN1CCN(C(c2ccc(Br)cc2)c2cc(Cl)c3cccnc3c2O)CC1 (configuration not stated)	HIF-2a inh 50
Oc1ccccc1-c1n[nH]c(-c2ccccc2O)n1	TWEAK-Fn14 inh 77
N#CC(C#N)=Cc1cc2ccccc2nc1N1CCOCC1	none
Cc1ccc(-c2csc(NC(=O)c3cc([N+](=O)[O-])ccc3N3CCOCC3)n2)cc1	none

Compound activity: PubChem, Sanford-Burnham Center for Chemical Genomics
